From the supplement of paper PMC10338343
± gives the standard deviation.

System: MILI (PIWIL2) piRISC loaded with piRNA #1 (26 nt)
Assay: pre-steady-state target cleavage rate (min^-1); guide: piRNA #1 5'p-UGAGGUAGUAGGUUGUAUAGUAUCCA; MIWI and MILI are mouse PIWI proteins and EfPiwi is from a freshwater sponge; tags in brackets are library labels; higher = faster piRNA-guided slicing of the target
Conditions: auxiliary factor: 500 nM mouse GTSF1
Method in brief: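 With or without 500 nM GTSF1 partner protein, 1 nM active affinity-purified piRISC carrying one synthetic guide was mixed with 0.1 nM transcribed, DNA-blocked target RNA library in HEPES–potassium acetate buffer at 33 °C for 0–8 or 0–960 min. Uncleaved targets were sequenced and normalised to depth and to weakly complementary targets, three trials were pooled, and k3 was capped at 0.0001 min^-1. The pre-steady-state cleavage rate came from a burst-and-steady-state fit.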

Row | Sequence | pre-steady-state target cleavage rate
1 | GGAGACCUAUGUAUAAAACCUACUACCUCA | 0.0488 ± 0.0094
2 | GGAGACCUAUGAUUUCAUCCUACUACCUCA | 0.0038 ± 0.0025
3 | GGAGACCUAUGUAUUCAACCUACUACCUGA | 0.0167 ± 0.0046
4 | GGAGACCUUACUAUUGUACCUACUACCUCA | 0.0232 ± 0.0049
5 | GGAGACCUAUGAAUACAACCUACCACCUCA | 0.00506 ± 0.0036
6 | GGAGACCUAUGUAUACAACCUACUAACCUCA | 0.0935 ± 0.013
7 | GGAGACCUAUGAUAUGUUGCUACAACCUGA | < 0.0001
8 | GGAGACCUAUCUAUACAACCAACUACCACA | 0.00574 ± 0.0023
9 | GGAGACCUAACUAUACAACCUACUAACCUCA | 0.187 ± 0.028
10 | GGAGACCUAUCUAUACAACCUACCUACCUCA | 0.0519 ± 0.0097
11 | GGAGACCUAUGAUUACAACGUACUACCACA | 0.00319 ± 0.0028
12 | GGAGACCUAUGAUAUGUUCCUAUCUACCUCA | < 0.0001
13 | GGAGACCUUACUAUACUACCUACUACCACA | 0.173 ± 0.014
14 | GGAGACCUAUCUAAACAACCAACUACCUCA | 0.00401 ± 0.0024
15 | GGAGACCUAACUAUAGAAGCUACUACCUCA | 0.156 ± 0.029
16 | GGAGAGGAUACUAUACAACCUACUACCAUCA | 0.0616 ± 0.0087
17 | GGAGACCAUACUUUACAACCUACUACCACA | 0.226 ± 0.023
18 | GGAGACCUAUGAAUACAACCUACUACCCCA | 0.00425 ± 0.0034
19 | GGAGACCUAUGUAUCACAACCUACUACCUCA | 0.0102 ± 0.003
20 | GGAGACCUAUGAUAUGAACGUUCUACCUCA | < 0.0001

Row | Sequence | pre-steady-state target cleavage rate
21 | GGAGACCUAUCUAUACUACCUUCUACCUCA | 0.00727 ± 0.003
22 | GGAGACCUAUGAUAACAAGCUACUACCUGA | 0.00722 ± 0.0035
23 | GGAGACCUUACUCUACAACCUACUACCUCA | 0.202 ± 0.02
24 | GGAGACCUAUGUAUACAACCUACUACCUCC [g2:g19:cont:t1C] | 0.0539 ± 0.0077
25 | GGAGACCUUACUAUACAACCUACAUCCUCA | 0.0472 ± 0.0095
26 | GGAGACCUAUCUAUACAACCUAGAUCCUCA | 0.0047 ± 0.0021
27 | GGAGACCUUACUAUUCAACCUACUACCACA | 0.161 ± 0.016
28 | GGAGACCUAUGUUUACAACGUACUACCUCA | 0.00618 ± 0.0026
29 | GGAGAGGAUUCUAAACAACCUACUACCUCA | 0.149 ± 0.01
30 | GGAGACCUAUCUUAACAACCUACUACCUCA | 0.0183 ± 0.0045
31 | GGAGACCUAUGAAUACAACGUACUAGCUCA | 0.0036 ± 0.0035
32 | GGAGACCAUACUAAACAACCUAGUACCUCA | 0.0362 ± 0.0083
33 | GGAGACCUAACUAUACUACGUACUACCUCA | 0.0154 ± 0.0042
34 | GGAGUGGAUUCUAUACAACCUACAACCUCA | 0.0777 ± 0.0074
35 | GGAGACCUAUCUAUACACCUACUACCUCA | 0.00467 ± 0.0029
36 | GGAGACCUAUGAUAACAUCCUACUAGCUCA | 0.00409 ± 0.0032
37 | GGAGACCUUACUAUACAACCUAGAUCCUCA | 0.00967 ± 0.0031
38 | GGAGACCUUUCUAUACAACCUACAACCUCA | 0.0806 ± 0.01
39 | GGAGACGAUACUUUACAACCUACAACCUCA | 0.0642 ± 0.013
40 | GGAGUGGAUAGAUUACAACCUACUACCUCA | 0.0915 ± 0.01
